The list is not random: actives were taken first. Their share in the collection is about 2.5%.
GRK2 aptamer HTS: blocks RNA aptamer binding to human GRK2; AID 488847; inhibition of aptamer binding, % at 10 µM; bead flow cytometry, FAM-aptamer displacement from GRK2; 330,000 tested, 0.59% active; P25098;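 active = inhibition of aptamer binding above 40%, roughly 3 SD of noise, on plates passing a quality check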;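 note: median bead fluorescence of bound FAM aptamer so fluorescent compounds give negative values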
MEKK3 PB1 HTS: MEKK3-MEK5 PB1 interaction, increase or decrease. Q99759. bead-based flow cytometry, Alexa488-MEK5 binding to MEKK3; actives lie on both sides; 0 = blocked by unlabeled MEK5, 100 = vehicle. binding response (% of control), % at 10 µM. 290,000 tested, 1.4% active. AID 1529;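 active = binding response more than 3 SD above or below the average of its plate-row segment, actives on both sides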;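 note: Alexa488 bead fluorescence after subtracting the streptavidin-only scavenger bead signal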
Target sequence (Q99759 whole entry, looked up): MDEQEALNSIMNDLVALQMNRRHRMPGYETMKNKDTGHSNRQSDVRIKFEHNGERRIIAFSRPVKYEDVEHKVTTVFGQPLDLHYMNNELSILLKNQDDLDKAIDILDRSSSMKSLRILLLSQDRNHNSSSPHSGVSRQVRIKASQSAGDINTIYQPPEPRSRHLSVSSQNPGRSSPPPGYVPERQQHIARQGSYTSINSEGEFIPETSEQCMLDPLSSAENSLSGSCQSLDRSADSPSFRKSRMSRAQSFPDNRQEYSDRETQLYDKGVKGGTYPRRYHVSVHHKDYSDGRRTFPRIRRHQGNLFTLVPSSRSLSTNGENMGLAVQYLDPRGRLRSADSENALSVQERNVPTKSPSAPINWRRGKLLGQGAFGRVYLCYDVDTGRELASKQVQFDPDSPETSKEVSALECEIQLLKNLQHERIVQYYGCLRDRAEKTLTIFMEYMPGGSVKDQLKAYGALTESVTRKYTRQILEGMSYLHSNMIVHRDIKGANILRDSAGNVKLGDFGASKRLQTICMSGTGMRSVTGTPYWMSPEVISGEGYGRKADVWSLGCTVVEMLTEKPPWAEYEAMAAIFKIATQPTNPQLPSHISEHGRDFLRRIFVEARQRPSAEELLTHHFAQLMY
MEKK2wt PB1 HTS: raises or lowers MEK5 binding to wildtype human MEKK2 PB1 domain; 290,000 tested, 1.1% active; bead flow cytometry, Alexa488-MEK5 binding to MEKK2 WT; actives lie on both sides; binding response (% of control), % at 10 µM; Q9Y2U5; in the data active = binding response below about 67% or above about 130%
MEKK2mut PB1 HTS: signal of MEK5 binding to mutant human MEKK2 PB1 domain; 290,000 tested, 0.35% active; AID 1530; percent response, % at 10 µM; bead flow cytometry, Alexa488-MEK5 binding to MEKK2 mutant; in the data active = percent response above about 24%, passing the limit was not always enough
GRK2 CP1: human GRK2 inhibition confirmation, cherry pick 1. aptamer displacement, % at 10 µM. 2,000 tested, 4% active. shares compounds with GRK2 aptamer HTS. AID 504451. bead-bound GRK2, FAM-aptamer displacement, flow cytometry;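 active = aptamer displacement above 40%, near three times the noise of non-fluorescent compounds, on plates passing quality checks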;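 note: negative values mostly reflect intrinsic compound fluorescence rather than true enhancement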
Aptamer quench 1: counter-screen for GRK2 aptamer inhibitors: fluorescent aptamer quenchers; fluorescence change (kMESF span), kMESF (no concentration beside the values); Fluorescent RNA aptamer beads, quenching, flow cytometry; active compounds read high; 110 tested, under 10 active; shares compounds with GRK2 aptamer HTS;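 active = compounds whose bead fluorescence drops by more than 37 kMESF across the dose range, marking them as dye quenchers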
FAM quench CP1: counter-screen for GRK2 aptamer inhibitors: fluorescent aptamer quenchers | fluorescence response (% of DMSO), % at 10 µM | shares compounds with GRK2 aptamer HTS | 2,000 tested, under 10 active | Carboxyfluorescein RNA aptamer on beads, flow cytometry quenching; active compounds read low;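 active = compounds that quench the bead-bound fluorescent RNA probe, cutting fluorescence to under half of the solvent control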;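 note: counterscreen run without GRK2 so only probe quenching by compound is measured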
GRK2 CP2: confirmation of human GRK2 inhibitors binding RNA aptamer site; shares compounds with GRK2 aptamer HTS; bead-bound GRK2, FAM-aptamer displacement, flow cytometry; AID 504782; 360 tested, under 10 active; inhibition of aptamer binding, % at 10 µM;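 active = inhibition of aptamer binding above 40%, about triple the noise seen with nonglowing compounds, on plates passing quality control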;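 note: negative values mostly come from compounds that fluoresce themselves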
FAM quench CP2: aptamer fluorescence quenching in GRK2 counter-screen; shares compounds with GRK2 aptamer HTS; AID 588494; fluorescence response vs DMSO, % at 10 µM; carboxyfluorescein RNA aptamer beads, flow cytometry quenching; active compounds read low; 360 tested, under 10 active;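 active = response vs DMSO under 50%, meaning signal dropped by over half, treated as fluorescence quencher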;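 note: labelled aptamer on streptavidin beads without GRK2 as a quench counter-screen; 100% = bead fluorescence of DMSO wells and lower means quenching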
* = called active by the depositor; / = no result shown.

SMILES	GRK2 aptamer HTS	MEKK3 PB1 HTS	MEKK2wt PB1 HTS	MEKK2mut PB1 HTS	GRK2 CP1	FAM quench CP1	others
CN1C2=CC=CC=CC2=[N+](C)C12C([N+](=O)[O-])=CC(=[N+]([O-])[O-])C=C2[N+](=O)[O-] (stereo not given)	48*	96	85	-6	3	100
Cc1ccc(C2NC(=NCc3ccccc3)Nc3nc(C)cc(=O)n32)cc1 (stereo not given)	0	90	92	0	/	/
Cc1ccc(C(=O)OCc2c(C)noc2C)cc1NC(=O)c1ccco1	1	102	98	2	-2	96
COC(=O)c1cc(Cl)nc2ccccc12	87*	80	93	-7	3	95
N=C1S/C(=C\c2ccc(-c3ccccc3C(=O)O)o2)C(=O)N1c1ccc2c(c1)OCO2	/	87	91	-13	/	/
Cc1cc(OCC(=O)N(Cc2ccco2)c2c(N)n(Cc3ccccc3)c(=O)[nH]c2=O)ccc1Cl	0	/	/	/	2	106
COc1ccc(-c2cc3c(=O)n(CC(=O)Nc4cccc(Cl)c4)ncn3n2)cc1	0	102	101	-1	/	/
COc1cccc(C(=O)NC2CCNCC2)c1	0	101	99	1	/	/
CCNc1nc(NCC)n2c(SCC(=O)Nc3cc(OC)ccc3OC)nnc2n1	0	/	/	/	/	/	GRK2 CP2=-13;FAM quench CP2=101
COc1ccccc1-c1nnc(SCC(=O)NC2CC2)n1C	86*	/	/	/	3	96
CC(C)C(C)NC(=O)CSc1ccc(S(=O)(=O)N2CCOCC2)cn1 (stereo not given)	61*	/	/	/	0	100
Cc1ccc(OCCC(=O)OCC(=O)NCCc2ccc(Cl)cc2)cc1	0	/	/	/	/	/
COc1cc2ncnc(NCc3ccccc3)c2cc1OC	2	114	118	19	/	/
COc1ccccc1C1c2ccc3ccccc3c2Oc2ncn(CCCO)c(=N)c21 (stereo not given)	0	100	121	6	/	/
O=C(NCc1ccccc1Cl)c1cccc(NC(=O)c2ccccc2)c1	0	101	105	16	2	122
CCOc1ccc(N(CC(=O)NCc2ccccc2)S(C)(=O)=O)cc1	1	101	100	-4	/	/
O=C(OCC(=O)N1CCN(C(=O)COC(=O)c2ccc(O)cc2O)CC1)c1ccc(O)cc1O	0	/	/	/	/	/
CC1(C)C2CC=C(/C=N/NC(=O)c3ccc(O)cc3)C1C2 (stereo not given)	74*	102	119	14	-1	97
NS(=O)(=O)c1ccc(-c2ccc(C=NC3CCS(=O)(=O)C3)o2)cc1 (stereo not given)	4	101	104	6	/	/
O=C(COc1ccc2c(C(F)(F)F)cc(=O)oc2c1)NCc1cccs1	0	87	89	-4	/	/
CCn1c(SCC(=O)c2ccc(NC(C)=O)c(OC)c2)nnc1-c1ccc(NS(C)(=O)=O)cc1	1	105	102	-1	/	/
Cc1cc(C)c(C)c(S(=O)(=O)N2CCN(C(=O)c3cc(S(=O)(=O)N4CCOCC4)ccc3F)CC2)c1C	1	/	/	/	-1	102
O=C1C(=O)c2ccc(-c3ccccc3)cc2-c2ccccc21	66*	85	95	0	15	105
COc1ccc(C(=O)NCc2nnc(SCC(=O)NCc3ccco3)o2)cc1OC	0	100	99	-1	/	/
CCc1ccc(NC(=O)CSc2nc3n[nH]c(C)c3c(=N)n2-c2cccc(OC)c2)cc1	0	109	113	8	/	/
SMILES	GRK2 aptamer HTS	MEKK3 PB1 HTS	MEKK2wt PB1 HTS	MEKK2mut PB1 HTS	GRK2 CP1	FAM quench CP1	others
CCOC(=O)C1CCN(Cc2cc(=O)oc3c(C)c(C)ccc23)CC1	0	94	97	-5	/	/
O=C(CC(Cc1ccccc1)C(=O)O)Nc1ccc(Cl)c(Cl)c1 (stereo not given)	99*	105	108	4	-2	100
COCOc1ccc(C=O)c(O)c1	0	104	102	2	/	/
CCC(CO)Nc1ccc(-c2nn(C)c(=O)c3ccccc23)cc1[N+](=O)[O-] (stereo not given)	0	98	92	-5	/	/
Cc1nc(SCC(=O)NCc2ccco2)c2c(C)c(C)sc2n1	0	101	100	1	/	/
O=[N+]([O-])c1ccc(N2CCN(c3cccc(Cl)c3)CC2)nc1	11	93	92	-2	5	115
COCCNC(=S)NCCCNc1nc2cc3c(cc2cc1C#N)OCO3	0	103	105	4	/	/
Cc1ccc(CSc2nc3ccncc3[nH]2)cc1	78*	109	108	8	1	100
CC1CCCCN1CC(O)COCc1ccc(Cl)cc1 (stereo not given)	2	98	102	-4	/	/
CC(C)c1nnc(NC(=O)c2cccs2)s1	44*	104	108	3	-3	98
CC(C)(C)NS(=O)(=O)c1ccc(NC(=S)NC(=O)C2CC2)cc1	1	95	102	2	/	/
CCC(C)(C)n1nnnc1C(c1ccc2ncccc2c1)N1CCN(c2nc3ccccc3s2)CC1 (stereo not given)	25	110	98	3	3	75
CC(=O)Oc1ccc2ccc(=O)oc2c1	80*	103	99	1	-2	99
CCCCn1c(C23CC4CC(CC(C4)C2)C3)n[nH]c1=S	1	102	105	5	/	/
Nc1nc(SCC(=O)N2N=C3/C(=C/c4ccco4)CCCC3C2c2ccco2)n[nH]1 (stereo not given)	0	101	97	0	/	/
CCn1cc(Cl)c(C(=O)NNC(=O)CCn2cc([N+](=O)[O-])cn2)n1	63*	101	99	-2	/	/	GRK2 CP2=-34;FAM quench CP2=101
CC1CCN(S(=O)(=O)N2CCCC(C(=O)NCc3ccccc3Cl)C2)CC1 (stereo not given)	1	102	101	7	/	/
Cn1c(SCc2nnc(-c3ccccc3Br)o2)nc2sc3c(c2c1=O)CCC3	0	91	88	-7	/	/	GRK2 CP2=23;FAM quench CP2=100
